# Several values for one entry are separate records, joined by “and”; a condition that tells them apart may be missing. Equal values may be shown once. Records with an inconclusive call do not appear. A call without a number means that no potency is given here. The source holds several records for some structures; these can differ, active in one and inactive in another. Activity calls are given as the source filed them. Calls come from the whole dose curve; as a rule, active = well fitted curve in the direction sought with a large enough effect; inconclusive = small, poorly fitted or top-dose-only effect, or another doubt; inactive = no such curve, though single readings can be large; an effect the other way counts as inactive or inconclusive.
# Experiments:
# [1] = target: Cytochrome P450 3A7 (Homo sapiens) (UniProt P24462); test: Cytochrome P450 family 3 subfamily A member 7 (CYP3A7) small molecule antagonists: luciferase biochemical qHTS assay (AID 1963596); note: nearly all actives have a fitted effect of over 40% in size
# Outline: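 Enzyme-substrate mix + cpd (DMSO), 10 min RT; + NADPH regen system, 1 h RT; + luciferin detection reagent, 20 min RT; luminescence read. Proluciferin substrate, P450-Glo format, 1536-well qHTS.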
# [2] = Viability qHTS for spleen associated tyrosine kinase inhibitor (SYKi) naive MV4-11 cells (AID 1963823); note: nearly all actives have a fitted effect of over 40% in size; note: potency is the fitted concentration of half-maximal effect
# Outline: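 Compounds were dispensed acoustically onto plates, MV4-11 cells (SYKi-naive) added at 500 per well, and plates incubated 72 hr at 37 C. CellTiter-Glo was added and luminescence measured after 10 min.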
# [3] = Viability qHTS for spleen associated tyrosine kinase inhibitor (SYKi) drug resistant MV4-11 cells (AID 1963824); note: nearly all actives have a fitted effect of over 35% in size; note: potency is the fitted concentration of half-maximal effect
# Outline: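 SYK inhibitor-resistant MV4-11 AML cells, 500 per well, added to predispensed compounds and incubated 72 hr at 37 C, 5% CO2. Viability measured by CellTiter-Glo luminescence after 10 min at room temperature.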
# [4] = Quantitative highthroughput screen to assess conditional lethalithy of NOMO1 cells grown in RPMI1640 with dialyzed fetal bovine serum (RPMI+ds) (AID 1963877); note: nearly all actives have a fitted effect of over 30% in size; note: potency is the fitted concentration of half-maximal effect; for Viability: series mostly up to about 46 µM
# Outline: (§1)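 Each medium arm—HPLM with 10% dialyzed FBS, or RPMI1640 with 5 mM glucose and 10% untreated or dialyzed FBS—was screened against an 11-point, 3-fold compound titration for 48 h at 37 °C, with CellTiter-Glo luminescence as endpoint.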
# [5] = Quantitative highthroughput screen to assess conditional lethalithy of P12 Ichikawa cells grown in Human Plasma-Like Medium with dialyzed fetal bovine serum (HPLM+ds) (AID 1963879); conditions: Potency: viability; note: nearly all actives have a fitted effect of over 35% in size; note: potency is the fitted concentration of half-maximal effect; for Viability: series mostly up to about 46 µM
# Outline: as §1
# [6] = Quantitative highthroughput screen to assess conditional lethalithy of P12 Ichikawa cells grown in RPMI1640 with dialyzed fetal bovine serum (RPMI+ds) (AID 1963880); conditions: Potency: P12-Ichikawa viability; note: nearly all actives have a fitted effect of over 35% in size; note: potency is the fitted concentration of half-maximal effect
# Outline: as §1
# [7] = Quantitative highthroughput screen to assess conditional lethalithy of P12 Ichikawa cells grown in RPMI1640 with untreated serum (RPMI+s) (AID 1963881); conditions: Potency: viability; note: nearly all actives have a fitted effect of over 35% in size; note: potency is the fitted concentration of half-maximal effect; for Viability: series mostly up to about 46 µM
# Outline: as §1
# [8] = Quantitative highthroughput screen to assess conditional lethalithy of SEM cells grown in Human Plasma-Like Medium with dialyzed fetal bovine serum (HPLM+ds) (AID 1963882); note: nearly all actives have a fitted effect of over 35% in size; note: potency is the fitted concentration of half-maximal effect; for Viability: series mostly up to about 46 µM
# Outline: as §1
# [9] = Quantitative highthroughput screen to assess conditional lethalithy of SEM cells grown in RPMI1640 with unreated serum (RPMI+s) (AID 1963883); note: nearly all actives have a fitted effect of over 35% in size; note: potency is the fitted concentration of half-maximal effect
# Outline: as §1
# [10] = Quantitative highthroughput screen to assess conditional lethalithy of SEM cells grown in RPMI1640 with dialyzed fetal bovine serum (RPMI+ds) (AID 1963884); note: nearly all actives have a fitted effect of over 35% in size; note: potency is the fitted concentration of half-maximal effect; for Viability: series mostly up to about 46 µM
# Outline: as §1
# [11] = Cellular viability qHTS for adrenocortical cancer (ACC) cell line NCI-H295R (AID 1963990); note: nearly all actives have a fitted effect of over 60% in size; note: potency is the fitted concentration of half-maximal effect
# Outline: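 Viability of NCI-H295R after 48 h of treatment (final up to 46 uM) measured through cellular ATP luminescence.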
# [12] = Quantitative highthroughput screen to assess conditional lethalithy of NOMO1 cells grown in RPMI1640 with untreated serum (RPMI+s) (AID 1963876); note: nearly all actives have a fitted effect of over 35% in size; note: potency is the fitted concentration of half-maximal effect
# Outline: as §1
# [13] = Cellular viability qHTS for adrenocortical cancer (ACC) cell line SW-13 (AID 1963989); conditions: SW-13 ACC cells viability, CellTiter-Glo, 48 h; activity (max response): stronger effect = lower value; note: nearly all actives have a fitted effect of over 65% in size; note: potency is the fitted concentration of half-maximal effect;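 for activity (max response): cells grown in serum-free medium with ITS supplement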
# Outline: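 Here, serum-free SW-13 cultures were dosed up to 46 uM. Following 48 h, ATP-dependent luminescence (CellTiter-Glo) reported viable cells, and logistic modeling produced IC50 values.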
# [14] = Quantitative highthroughput screen to assess conditional lethalithy of NOMO1 cells grown in Human Plasma-Like Medium with dialyzed fetal bovine serum (HPLM+ds) (AID 1963878); note: nearly all actives have a fitted effect of over 35% in size; note: potency is the fitted concentration of half-maximal effect
# Outline: as §1
# Sequence of Cytochrome P450 3A7 (Homo sapiens) (P24462 whole entry, looked up): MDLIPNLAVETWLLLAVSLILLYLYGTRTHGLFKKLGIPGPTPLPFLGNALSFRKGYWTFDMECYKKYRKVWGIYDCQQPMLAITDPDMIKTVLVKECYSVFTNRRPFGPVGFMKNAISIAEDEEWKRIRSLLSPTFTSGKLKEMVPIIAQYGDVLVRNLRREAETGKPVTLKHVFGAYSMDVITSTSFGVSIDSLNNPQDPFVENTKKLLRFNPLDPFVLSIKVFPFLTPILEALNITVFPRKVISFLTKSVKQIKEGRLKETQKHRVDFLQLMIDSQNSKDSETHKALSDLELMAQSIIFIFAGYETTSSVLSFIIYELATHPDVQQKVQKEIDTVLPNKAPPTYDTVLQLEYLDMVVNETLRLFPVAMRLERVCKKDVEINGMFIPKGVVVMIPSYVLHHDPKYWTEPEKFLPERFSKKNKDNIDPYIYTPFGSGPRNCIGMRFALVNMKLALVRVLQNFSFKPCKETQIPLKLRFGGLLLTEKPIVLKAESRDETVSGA
Structure (SMILES),Potency [1],Potency [2],Potency [3],Potency [4],Potency [5],Potency [6],Potency [7],Potency [8],Potency [9],Potency [10],Potency [11],Potency [12],activity (max response) [13],Potency [14],Potency [13]
Nc1c2c(nc3ccccc13)CCCC2,inactive,inactive,inactive and 18.6 µM (active),14.8 µM (active),inactive,inactive,inactive,inactive,inactive,inactive,inactive,,,,
CCCC(CCC)C(=O)O,inactive,inactive,inactive,,inactive,inactive,inactive,inactive,inactive,inactive,inactive,inactive,6.17% (inactive) and -13.6% (inactive),,
COc1c(O)cc2c(c1O)[C@@H]1O[C@H](CO)[C@@H](O)[C@H](O)[C@H]1OC2=O,inactive,inactive,inactive,,16.6 µM (active),,,20.9 µM (active),,18.7 µM (active),,,,14.8 µM (active),
Cc1ccc(S(=O)(=O)NC(=O)NN2CC3CCCC3C2)cc1 (stereo unspecified),inactive,inactive,inactive,,5.9 µM (active),,4.18 µM (active),5.9 µM (active),4.18 µM (active),2.96 µM (active),,,5.83% (inactive) and 9.36% (inactive),,
CC(=O)OCC(CCn1cnc2cnc(N)nc21)COC(C)=O,inactive,inactive,inactive,inactive,inactive,inactive,inactive,inactive,inactive,inactive,inactive,,5.15% (inactive) and -10.4% (inactive),inactive,
CN(C)CCOC(c1ccccc1)c1ccccc1,inactive,inactive,inactive,,,,inactive,inactive,inactive,inactive,inactive,,0.185% (inactive) and 9.44% (inactive),inactive,
Cn1nnc2c(C(N)=O)ncn2c1=O,inactive,inactive,inactive,,,,,0.332 µM (active),,0.235 µM (active),inactive,,-0.0469% (inactive) and 5.28% (inactive),18.7 µM (active),
CCn1cc(C(=O)O)c(=O)c2cc(F)c(N3CCNCC3)nc21,inactive,0.0335 µM (active),2.66 µM (active),,,inactive,inactive,inactive,inactive,inactive,inactive,,4.85% (inactive),,
CCCn1c(=O)c2[nH]c(-c3cnn(Cc4cccc(C(F)(F)F)c4)c3)nc2n(CC)c1=O,inactive,inactive,inactive,,inactive,,0.418 µM (active),inactive,inactive,inactive,inactive,6.62 µM (active),6% (inactive),,
Cc1cc(C(C)(C)C)cc(C)c1CC1=NCCN1,inactive,3.72 µM (active),5.25 µM (active),,inactive,inactive,inactive,,inactive,inactive,inactive,,-1.59% (inactive) and -10.9% (inactive),,
COc1cccc2c1CCCC2CCCN1CCN(C2CCCCC2)CC1 (stereo unspecified),inactive,16.6 µM (active),10.5 µM (active),,,18.7 µM (active),,,,,,20.9 µM (active),,,22.4 µM (active)
NCCOc1cc(C(=O)Nc2cc(OCCN)c3ccccc3n2)nc(C(=O)Nc2cc(OCCN)c3ccccc3n2)c1,inactive,1.3 µM (active) and 1.66 µM (active),2.59 µM (active) and 3.72 µM (active),,,,,,,,,,,inactive,
COC(=O)Nc1nc2ccc(S(=O)c3ccccc3)cc2[nH]1 (stereo unspecified),inactive,16.6 µM (active) and 841 nM (active),14.8 µM (active) and 668 nM (active),,7.43 µM (active),inactive,,,,,4.47 µM (active) and 259 nM (active),,,,8.91 µM (active) and 259 nM (active)
Cc1cc(C2CCCCC2)n(O)c(=O)c1,inactive,2.31 µM (active) and 4.68 µM (active),2.59 µM (active) and 3.35 µM (active) and 3.72 µM (active),,,,,13.2 µM (active),11.8 µM (active),13.2 µM (active),2 µM (active),,,,1.3 µM (active) and 25.1 µM (active)
CCC1(C)CC(=O)NC1=O (stereo unspecified),inactive,inactive,inactive,inactive,inactive,inactive,inactive,inactive,inactive,inactive,inactive,,14.5% (inactive) and 4.04% (inactive),,
COc1cc2c(Nc3ccc(Br)cc3F)ncnc2cc1OCC1CCN(C)CC1,inactive,inactive and 820 nM (active),inactive and 731 nM (active) and 2.95 µM (active),,inactive,,,,,,inactive and 25.1 µM (active),inactive,-8.28% (inactive),,17.8 µM (active)

# From PubChem BioAssay (NCATS)
